CBFb RUNX1 block: inhibitors of human CBF-beta and RUNX1 interaction; Potency, µM (titrated, usually from 59.8 µM), for inactives: at the top dose activity, negative = inhibition, hits mostly inhibitors; Q01196+Q13951; AID 1477; 230,000 tested, under 10 active; AlphaScreen CBFb-His/RUNX1-biotin binding, biochemical; also: % of control where 0% means no effect
Target sequence (Q01196 whole entry, looked up): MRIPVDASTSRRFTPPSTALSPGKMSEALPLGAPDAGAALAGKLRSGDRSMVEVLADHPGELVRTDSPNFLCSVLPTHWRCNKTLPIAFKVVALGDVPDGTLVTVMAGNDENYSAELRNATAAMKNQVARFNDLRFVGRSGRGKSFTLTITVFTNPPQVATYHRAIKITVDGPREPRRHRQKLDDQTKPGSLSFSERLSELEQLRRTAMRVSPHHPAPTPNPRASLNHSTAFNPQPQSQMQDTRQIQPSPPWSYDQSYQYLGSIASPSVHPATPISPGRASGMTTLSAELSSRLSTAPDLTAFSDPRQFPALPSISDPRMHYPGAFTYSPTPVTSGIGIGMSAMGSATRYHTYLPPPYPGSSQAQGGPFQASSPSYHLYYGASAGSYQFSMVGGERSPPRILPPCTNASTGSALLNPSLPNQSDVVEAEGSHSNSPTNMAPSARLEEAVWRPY
Target sequence (Q13951 whole entry, looked up): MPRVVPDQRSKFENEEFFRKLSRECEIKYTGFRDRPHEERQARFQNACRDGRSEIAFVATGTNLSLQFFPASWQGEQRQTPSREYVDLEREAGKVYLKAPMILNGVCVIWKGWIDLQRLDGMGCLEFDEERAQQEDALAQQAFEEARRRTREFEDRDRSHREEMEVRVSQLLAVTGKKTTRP
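Proteins preincubated together for 20 min at RT before compound addition; 15 min later, nickel and streptavidin beads were added and left 90 min prior to AlphaScreen measurement.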
N370S GC mod: N370S glucocerebrosidase modulation, Gaucher chaperone candidate. P04062. N370S GC spleen homogenate, 4MU-glucoside fluorescence. Potency, µM (series often up to 59.4 µM), for inactives: at the highest dose activity change, negative = inhibition, actives largely listed as inhibitors. actives 0.092% (n = 330,000);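 also: potency is read from the fitted curve at half-maximal effect; 0% = full enzyme activity and -100% = no enzyme basal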
Anesthetic bind: candidate novel general anesthetic via apoferritin binding; Potency, µM (titrated, usually from 77.5 µM), without a hit: top-dose activity change, negative = displacement, hits mostly inhibitors; P02791; apoferritin/1-aminoanthracene competitive binding, fluorescence; AID 485281; actives 0.074% (n = 350,000); also: potency is read from the fitted curve at half-maximal effect; % is scaled to controls: 0 for no effect and ±100 for the full control effect; nearly all actives have a fitted effect of over 20% in size
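Horse-spleen apoferritin (10 uM) was mixed with 50% saturated 1-aminoanthracene in PBS, exposed to compounds for 10 min at room temperature, and read for fluorescence (ex 380 nm, em 535 nm). Competitive displacement was fitted with a four-parameter Hill equation.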
Integrin act MD: activators of alpha7 integrin expression for muscular dystrophy | alpha7betagal myoblasts, beta-gal FDG fluorescence, 48 h | Potency, µM (doses to about 38.3 µM), for inactives: at the top dose activation, usual class: activators | actives 0.064% (n = 350,000) | AID 624291;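 also: potency is read from the fitted curve at half-maximal effect; 100% = response of the positive control SU9516; nearly all actives have a fitted effect of over 60% in size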
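alpha7betagal+/- myoblasts (passage 13, 250/well) treated 48 h at 37C with compounds at 1:260 dilution of DMSO stock. Lysed, then beta-galactosidase activity read as FDG fluorescence (ex 480/em 540) after 30 min, with pre-read for autofluorescence.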
Glioma ERSR ind: induces the endoplasmic reticulum stress response in human glioma cells; U87-MG GRP78 promoter luciferase reporter, 16 h; Potency, µM, inactives show at the top dose activation, actives largely listed as activators; actives 0.02% (n = 420,000); also: potency is read from the fitted curve at half-maximal effect; series mostly up to about 76 µM; % of control where 0% means no effect; nearly all actives have a fitted effect of over 35% in size
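Stably transfected U87-MG human glioma cells carrying a GRP78-based luminescent sensor were seeded at 1000 cells/well, pin-dosed with compounds and incubated 16 h. Luciferase reagent was then added, and end-point luminescence was read after 10 min at room temperature.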
ClpP mod: qHTS Assay for Activators of ClpP | ATP-dependent Clp protease proteolytic subunit (Bacillus subtilis (strain 168)), P80244 | purified B. subtilis ClpP, FRET peptide cleavage, 20 min | Potency, µM (highest dose often 57.5 µM), for the others: at the highest dose activity change, negative = active | actives 1.9% (n = 340,000); active = well fitted falling curve with a large enough effect; inconclusive = small, poorly fitted or top-dose-only effect; inactive = no such curve, though single readings can be large or run the other way; also: potency is read from the fitted curve at half-maximal effect; the source files actives as falling curves though it sought activators and does not explain the sign; nearly all actives have a fitted effect of over 65% in size
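Purified B. subtilis ClpP, 10 microg/mL final in Tris/HCl pH8 with KCl, BSA, glycerol and Tween-20, cleaved an Abz/nitrotyrosine-quenched decapeptide. Fluorescence (ex 320, em 430) was read at 0 and 20 min at room temperature. Delta was normalized to 5.8 microM ADEP and DMSO/no-enzyme controls.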
Starred values were filed as active, the others as inactive; i = inactive; ? = inconclusive; . = no result shown. The full list was thinned out, with hits kept by preference. Unless noted, calls follow the shape of the dose curve; as a rule, active = well fitted curve in the direction sought with a large enough effect; inconclusive = small, poorly fitted or top-dose-only effect, or another doubt; inactive = no such curve, though single readings can be large; an effect the other way counts as inactive or inconclusive.

SMILES | CBFb RUNX1 block | N370S GC mod | Anesthetic bind | Integrin act MD | Glioma ERSR ind | ClpP mod
O=C(C[N+]12CCCc3cccc(c31)CCC2)c1ccc2ccc3cccc4ccc1c2c34 | . | . | . | . | -1.3% | 4.1%
O=C(COC(=O)C(O)c1ccccc1)NC12CC3CC(CC(C3)C1)C2 (stereo not drawn) | -2.4% | 5.1% | 11.2µM* | -6.9% | -1.0% | 4.4%
COc1ccc2c(C(=S)N(C)CC(=O)O)cccc2c1C(F)(F)F | . | . | . | . | -2.2% | .
CCN1CCN(c2oc(COc3ccc(Cl)cc3)nc2C#N)CC1 | -17.4% | ? | -19.4% | 16.8% | -2.7% | -0.1%
O=C(CSc1nc(C2CC2)nc2ccccc12)N1c2ccccc2Sc2ccccc21 | -0.3% | ? | -6.4% | -22.7% | -5.6% | 12.6µM*
CCOC(=O)C1CCCN(C(=O)c2cnn(-c3nccc(-c4cc(C)sc4C)n3)c2C)C1 (stereo not drawn) | . | . | . | . | -0.5% | .
CSc1nc2nccc(-c3ccc(-c4ccccc4)cc3)n2n1 | 1.5% | . | -19.3% | -25.6% | 1.7% | 28.2µM*
CCOC(=O)c1oc2cc(O)cc(C)c2c1C | . | . | . | -12.6% | 1.2% | 12.6µM*
CCOC(=O)C1Cn2c(nc3c(c2=O)C2(CCCC2)Cc2ccccc2-3)S1 (stereo not drawn) | 12.4% | 19.7% | -18.2% | -17.7% | -3.2% | 28.2µM*
COc1ccc(C(=O)N(Cc2cc3cccc(C)c3nc2N(C)C)CC2CCCO2)cc1 (stereo not drawn) | . | . | . | . | -2.0% | .
NC(=O)CSc1nnc(-c2ccco2)n1-c1ccccc1 | . | -5.4% | 5.3% | 7.7% | -4.0% | -1.7%
COc1ccccc1-c1ccnc(-n2ncc(C(=O)N(C)C(C)c3nc(C)cs3)c2C2CC2)n1 (stereo not drawn) | . | . | . | . | 3.8% | .
c1ccc(Oc2ccc(-c3ccnc4nc(N5CCN(c6ccccc6)CC5)nn34)cc2)cc1 | -1.0% | -1.8% | -12.3% | -7.1% | -0.9% | -9.7%
CC1(C)Cc2c(C#N)c(NCc3ccco3)nc(-c3ccco3)c2CO1 | 15.1% | 11.2% | 4.4% | -40.2% | -11.4% | 31.6µM*
CS(=O)(=O)c1ccc(C2=C(c3ccccc3)C(=O)OC2)cc1 | 11.3% | 4.5% | 4.0% | . | -3.5% | 1.3%
Cc1oc(-c2ccccc2NC(=O)C2CCC2)nc1CNC(=O)c1ccc(C#CC(C)(C)O)cc1 | . | . | . | . | -7.4% | .
COCCCn1c(-c2ccccc2Cl)n[nH]c1=S | -2.5% | 3.5% | -12.0% | 16.4% | -18.6% | 25.1µM*
Cc1c(C(=O)N2CCCCC2)sc2ncnc(NCCN(C)C)c12 | . | . | . | . | -4.5% | .
CC1c2cccn2CCN1S(=O)(=O)c1ccccc1 (stereo not drawn) | . | . | . | -10.3% | -3.4% | -2.4%
CCOC(=O)C1Cn2c(nc3c(c2=O)C(C)(C)Cc2ccccc2-3)S1 (stereo not drawn) | 3.5% | 6.7% | ? | -12.6% | -4.3% | -17.3%
CCC(=O)N/C(N)=N/c1nc(C)c2cc(OC)ccc2n1 | 2.6% | 2.6% | -2.1% | -20.6% | -1.4% | 3.16µM*
COc1cccc(CNc2ncnc3sc(C(=O)N4CC5CCC4C5)c(C)c23)c1OC (stereo not drawn) | . | . | . | . | -3.1% | .
Cc1c(O)cc2c(c1O)C(=O)CC(c1ccccc1)O2 (stereo not drawn) | 1.3% | -2.3% | -21.6% | -33.5% | 28.2µM* | -0.4%
CCCN(C(=O)c1ccc(S(=O)(=O)N2CCCC2)cc1)C1CCS(=O)(=O)C1 (stereo not drawn) | . | . | . | 5.01µM* | -2.2% | -3.0%
CCOC(=O)c1c(-c2ccc(F)cc2)csc1NC(=O)c1c(-c2ccccc2)noc1C | 0.2% | 5.9% | 3.5% | 16.6% | -1.3% | 20µM*
Cc1oc(-c2ccccc2NS(C)(=O)=O)nc1CN(C)Cc1ccc(Cl)cc1 | . | . | . | . | -5.7% | .
COc1ccccc1S(=O)(=O)N1CCn2cccc2C1C (stereo not drawn) | . | -5.1% | . | -6.8% | -2.4% | 28.2µM*
O=C(NCCNC(=O)c1ccc(Br)o1)c1ccc(Br)o1 | 4.2% | -1.8% | -5.6% | 9.3% | -0.8% | -1.6%

High-throughput results as filed in PubChem BioAssay.
